Experimental data published in PubChem BioAssay.
Calls of active or inactive are those of the source.

These compounds were tested against NADPH oxidase 4 (Homo sapiens) (UniProt Q9NPH5) (assay: compounds shifting NOX4 Amplex Red fluorescence – cell-based, HEK293-NOX4, tetracycline-induced, NOX inhibitor project, primary screen (AID 1160)). Conditions: HEK293-NOX4, Amplex Red H2O2 fluorescence, 45 min; higher = more signal, called active from +8 up or from −8 down.
Chain of NADPH oxidase 4 (Homo sapiens) (Q9NPH5 whole entry, looked up): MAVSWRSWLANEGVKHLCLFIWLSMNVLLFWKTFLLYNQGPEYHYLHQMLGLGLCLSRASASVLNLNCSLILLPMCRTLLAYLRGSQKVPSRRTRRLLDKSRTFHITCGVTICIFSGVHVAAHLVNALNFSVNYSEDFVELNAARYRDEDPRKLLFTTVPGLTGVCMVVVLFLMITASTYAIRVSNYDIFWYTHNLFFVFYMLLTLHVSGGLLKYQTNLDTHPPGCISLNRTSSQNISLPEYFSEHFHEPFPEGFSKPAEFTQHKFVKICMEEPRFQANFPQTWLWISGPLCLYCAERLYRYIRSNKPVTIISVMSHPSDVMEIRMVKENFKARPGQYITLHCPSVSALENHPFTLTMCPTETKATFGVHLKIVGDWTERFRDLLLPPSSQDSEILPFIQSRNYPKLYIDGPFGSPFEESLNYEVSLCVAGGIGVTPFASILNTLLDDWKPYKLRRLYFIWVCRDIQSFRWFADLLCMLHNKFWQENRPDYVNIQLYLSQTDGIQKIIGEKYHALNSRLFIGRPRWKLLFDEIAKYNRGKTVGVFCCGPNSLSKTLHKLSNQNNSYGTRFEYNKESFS

z-score, inactive:
C=CCNC(=O)[C@H]1[C@@H]2C(=O)O[C@@H](c3ccccc3)[C@@H](c3ccccc3)N2[C@@H](c2ccc(OCCO)cc2)[C@]12C(=O)N(C(=O)OCCOC)c1ccc(C#CCC(C(=O)OC)C(=O)OC)cc12 0.791, C=CCOC(=O)[C@H]1[C@@H]2C(=O)O[C@@H](c3ccccc3)[C@@H](c3ccccc3)N2[C@@H](c2ccc(OCCOC(=O)[C@H]3C[C@H]4C(=O)NCC(=O)N4[C@H]3c3ccc(O)cc3)cc2)[C@]12C(=O)Nc1ccccc12 -0.365, COc1ccc(C(=O)Nc2ccc(CN3C(=O)[C@@]4(O[C@@H](CC(=O)N(CCO)Cc5ccccc5)[C@H]([Si](C)(C)c5ccc(OC)cc5)[C@H]4C)c4ccccc43)cc2)cc1 1.39, CCOC(=O)C1=CCC(c2ccncc2)N(S(=O)(=O)c2ccc(C)cc2)C1 (stereo not drawn) 0.432, O=C1O[C@H](c2ccccc2)[C@H](c2ccccc2)N2[C@H]1[C@@H](C(=O)O)[C@]1(C(=O)Nc3ccc(C#CC4(O)CCCCCC4)cc31)[C@H]2c1ccccc1OCCO -1.56, O=C1O[C@H](c2ccccc2)[C@H](c2ccccc2)N2[C@H]1[C@@H](C(=O)O)[C@]1(C(=O)Nc3ccccc31)[C@H]2c1ccc(OCCO)cc1 1.09, CCCCCCc1nc(-c2ccc(OC)nc2)c(C)c2c1[Si](C(C)C)(C(C)C)OC2 -0.117, COC(=O)Cn1c(C(=O)N(C)C)cc2c1C[C@H]1CN(C(=O)c3ccccc3)[C@@](Cc3ccccc3)(C(=O)OC)[C@@H]21 1.59
